Source: the supplement of paper PMC12632987

T1: USP38, Q8NB14
T1 chain: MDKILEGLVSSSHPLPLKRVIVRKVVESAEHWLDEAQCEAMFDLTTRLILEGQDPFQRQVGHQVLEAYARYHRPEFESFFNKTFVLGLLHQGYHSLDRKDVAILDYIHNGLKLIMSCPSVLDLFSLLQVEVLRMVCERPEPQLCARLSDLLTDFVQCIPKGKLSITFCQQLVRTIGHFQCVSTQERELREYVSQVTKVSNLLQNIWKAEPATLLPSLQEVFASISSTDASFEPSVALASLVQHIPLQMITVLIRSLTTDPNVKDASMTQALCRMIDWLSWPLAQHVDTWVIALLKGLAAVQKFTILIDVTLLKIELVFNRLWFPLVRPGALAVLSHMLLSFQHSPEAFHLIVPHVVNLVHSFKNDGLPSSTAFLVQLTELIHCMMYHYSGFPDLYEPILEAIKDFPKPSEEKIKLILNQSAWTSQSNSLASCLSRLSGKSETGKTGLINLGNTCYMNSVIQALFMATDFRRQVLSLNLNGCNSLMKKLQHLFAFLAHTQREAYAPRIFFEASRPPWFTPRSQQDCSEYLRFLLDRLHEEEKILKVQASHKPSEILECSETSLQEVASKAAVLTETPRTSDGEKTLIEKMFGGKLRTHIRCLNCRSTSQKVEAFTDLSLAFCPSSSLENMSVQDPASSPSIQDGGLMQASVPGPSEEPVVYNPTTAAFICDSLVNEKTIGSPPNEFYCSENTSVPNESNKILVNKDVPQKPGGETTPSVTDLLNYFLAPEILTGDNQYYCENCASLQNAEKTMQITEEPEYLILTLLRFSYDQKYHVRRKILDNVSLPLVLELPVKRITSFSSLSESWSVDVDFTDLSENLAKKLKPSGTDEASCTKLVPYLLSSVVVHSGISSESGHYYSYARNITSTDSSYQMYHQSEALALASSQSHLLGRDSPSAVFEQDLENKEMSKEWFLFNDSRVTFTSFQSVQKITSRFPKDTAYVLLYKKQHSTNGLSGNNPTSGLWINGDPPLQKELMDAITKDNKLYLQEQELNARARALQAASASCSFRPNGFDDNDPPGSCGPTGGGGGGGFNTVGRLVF

B1: usp_38_diff_out_18_28_366 (protein)
chain: SMEEREKLEKELEELKKELDALIDEATALATEALTAHPDDEEVWALVDELFDSLGKAAAHLNRARELLREGGPLEEVEKELKEAKEHLEKAKELLAKLKA
B2: usp_38_diff_out_18_28_379 (protein)
chain: EEARREELERRLEELRRRLDELIDEATEAATEALTAHPDDEEVWELVDELFDTLGRAAAALERARRLLREGGPLEEVERALEEAERHLEEAEELLEELEE
B3: usp_38_diff_out_18_14_356 (protein)
chain: SEEEREATRLFIEARLAAAELVNADADKIIAYEKKHKNRSADTIEMMRGGLAAMAAELEEDLKLAKELGDEELAARLAAAQAELKARAAEFDALLAEKKA
B4: usp_38_diff_out_18_14_351 (protein)
chain: EEELREQLLSNLKSLTKEVKENTERTKKIVEKLKDDPESASSLLDTRIQALEGVIKYAEEVLREAKEKGWEELAEAAKELIKEAKKAKEELKKLKEALKA
B5: usp_38_diff_out_18_14_353 (protein)
chain: SEELREQLLSNLKTLKEEVRENRERTKRIVARLRDDPESARSLLESRIQAFKGVIKFAEELEKEAKEEGDEELLAAAKELKKEAEEALKELEALLAELDA
B6: usp_38_diff_out_18_28_365 (protein)
chain: SEEERRELERRLEELTRRLDELIDEATEAATEALTAHPDDEEVWELVDRLFDALGAAAAALNRARELLREGGPLEEVEEELEEAERHLREAERLLEELRE
B7: usp_38_diff_out_18_14_350 (protein)
chain: SEELEKQKLSNLKSLKEEVKKNTERLKKIVEKLKDDPESALSLLDTRIQALEGVIKYAEEVLKEAEEKGWEELAKAAKELIKEAEKAKKEAKELKKKLLE
B8: usp_38_diff_out_18_28_368 (protein)
chain: SEEERRELERRLEELTKRLDELIDEATAESTRALTAHPDDEAVWALVDALFDALGAAAAALNRARELLREGGPLEEVQKELDRAEAALKEAEALLAELKA
B9: usp_38_diff_out_18_14_347 (protein)
chain: EEELAEQLKSNFESLTKEVEENTKRTKKIIEKLKDDKESAISLLETRIQALDGVITYAKEEKKEAEEKGFEELKAAAEKLIDAATKAKEELEKLLKELKK
B10: usp_38_diff_out_18_159_359 (protein)
chain: DEELLAELDKEILRDYSTSLAEEAKEKAKKAKDPEVKKLWAEVAKTAKYAAENLDNPEALAQAAKELTALTEELKKKGALNDREELQLQGLITLLNRVAA
B11: usp_38_diff_out_18_28_370 (protein)
chain: SEEERERLEERLAALKAELDALIDRATAAATAALEAHPDDAEVWALIDALFDALGAAAAALNEARRLLREGGDLEEVERLLEQAEAHLAQARALLAQLEA
B12: usp_38_diff_out_18_28_378 (protein)
chain: AAAERAALEAELAALRAELDALIDEATEAATRALEAHPDDEEVWALVDELFDTLGAAAAALNEARRLLKEGGDLAEVKAALAAARDALARARELLAELKA
B13: usp_38_diff_out_18_28_374 (protein)
chain: SEEEREELERRLRELEERLDELIDEYVELAERVYLEHPDDAEKLALLDAAADALGAAAYHLREARRLLREGGDPEEVERELEKAEEALEEAERLLEELKA
B14: usp_38_diff_out_18_28_372 (protein)
chain: SAAERAALEARLAALEAELNALIDEFVELAERVYEERADDEEALALLDRAWDALGAAAAALNRARELLREGGPAAEVQAQLDAAEAALAEAKALLAELKA
B15: usp_38_diff_out_18_28_362 (protein)
chain: AAAERARLEARLRALGARLDALITDATAAVTAALTAHPDDAAVWALVDALWDALGKAAAAVNEARELLRAGGPAEEVERALEAAEAALAEAQALLAQLRA
B16: usp_38_diff_out_18_14_354 (protein)
chain: SEELREQTLSNLETLTADVEANTARLRRVVAALKDDPASARALLETRAQAMEGVIEYAERLEREAEEEGDEELLEAARRLRATAEAALAEIQALLAELDA
B17: usp_38_diff_out_18_159_358 (protein)
chain: DAELLHQLNLELLKAHLKSWAENAEKKAKKTKTEVAKKVAELAKKALELFEKDPNSKEALKEILELAKEALELIKSDPSFNDRDKTSAAGLVVLAQEVLA
B18: usp_38_diff_out_18_28_375 (protein)
chain: SAATRAALEAELAALEARLDALIDEYVALANRVYEEHPDDAEALALLDAAADALGAAAAALAEARRLLRAGGDPAEVRARLAEARAALAEAEALLAQLKA
B19: usp_38_diff_out_18_14_357 (protein)
chain: SEAELEAQREYLEAFLEAAEIVNEEAERIIEREREKRILSADRLALMLGGLRALAEEAEEKLREARELGFEELAERLEEALERLEENAERFEALLAERRA
B20: usp_38_diff_out_18_28_376 (protein)
chain: SAAERARLEAELAALRAELDALIDEATATATEALEAHPDSEEVWALIDALFDALGAAAAALEEARRLLRAGGPLAEVQALLDRAREHLRRARELLAELKA
B21: usp_38_diff_out_18_28_367 (protein)
chain: SAAARAAAEARLAALTAELDELIDEATAEATAALTAHPDDAAVWALVDALFDALGAAAAALNRARELLREGGPLEEVEAALAQAEAELARARELLAQLRA
B22: usp_38_diff_out_18_14_352 (protein)
chain: EEELREQLLSNLRSLTEEVRRNTERLKRIVEKLRDDPESALALLETRRQALEGVIRYAREVLREARERGWEELAEAAEELIRAAEEALEEAKRLEEELKK
B23: usp_38_diff_out_18_14_348 (protein)
chain: SEELYEQELSNLKSLTEEVKKNTERLKKIVEKLKDDPESALSLLETREQALKGVIKYAEEVAKEAKKEGREELLKAAEELIKAAKEALAEAKKLREELLA
B24: usp_38_diff_out_18_14_349 (protein)
chain: SEELREQTLSNLKSLKKEVEEVTERTERIVEKLRGDPEAARALLDTRIQALEGVIKYAEEVLKEAEEEGWEEVAKAAKELIEAAKEAKKRAEELRKELEE
B25: usp_38_diff_out_18_28_373 (protein)
chain: SEEEREELKKRLEELEKRLDELIDRYVELANRVYEEHPDDEEKLRLLDEAADALGEAAYHLREARRLLREGGPPEEVKKELEKAEEALKKAEELLKELEE
B26: usp_38_diff_out_18_28_371 (protein)
chain: SAAERAALEARLAALEAELDALIDELVELAKEVYEEHADDEEKLALLDAAWDALGRAAGLLRRARELLREGGDPAEVAALLDAAEAALAEAKALLAELKK
B27: usp_38_diff_out_18_28_363 (protein)
chain: EEERRRRLEAELEALRARLDALITEATAAITEALTAHPDDEEVWRLVDELLDALGRAAAALEEARRLLREGGPLEEVERLLREAERELERAERLLEELKA
B28: usp_38_diff_out_18_28_361 (protein)
chain: MEEERRELEEELRRLEEELERLITEATEAITRALTAHPDDEEVWKLVDELWDALGKAAAAINEARELLREGGPLEEVKAKLDEARKYLKEAKKLLEELKK
B29: usp_38_diff_out_18_28_377 (protein)
chain: MEEERERLERELEELRERLDELIDEATEASLKKLEEEPDSEEVWELIDRLFDALGAAAAALREARELLKAGGPLEEVQRLLEEARRHLEEAERLLEELKE
B30: usp_38_diff_out_18_28_360 (protein)
chain: MEERREELEKRLKELKAELDKLITEATAAITEALEAHPDDEEVWALVDKLWDALGKAAAAINEARELLREGGDLEEVEKLLKEAEKHLKKAKELLAELKA
B31: usp_38_diff_out_18_28_369 (protein)
chain: SAAERAALEAELAALTARLDALIDEATAEATRRLTEHPDDEEVWELVDELFDALGAAAAALREARELLREGGPLAEVQAALDRARAALARAEALLAELKA
B32: usp_38_diff_out_18_28_364 (protein)
chain: SAAERAALEAELKALTAELDALIDEATEVATEKLTEHPDDEEVWELVDKLFDALGAAAAALNKARELLREGGPLEEVKKQLAKAKEALAEAKKLLEELKK

Biological target: T1, USP38, Q8NB14
Experiment: median log2 fold change of GCK-ALFA target abundance (FLAG IP / Myc IP barcode read proportion) (log2 ratio); each designed protein is fused to an ALFA-tag nanobody in HEK293 cells to bring the named protein to FLAG-tagged glucokinase (GCK); Myc marks an untargeted standard; higher = target protein stabilised (more abundant)
Settings: target protein: 3xFLAG-MCP-GCK-ALFA reporter; HEK293 landing pad (RPLP)
Summary of the method: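 An ALFA-nanobody-fused binder library was recombined into HEK293 landing-pad cells and induced with 2 μg mL^−1 doxycycline. Cells were transfected with a plasmid expressing a FLAG-tagged target and a Myc-tagged standard. After 48 h, lysates underwent anti-FLAG and anti-Myc immunoprecipitation, and circular RNA barcodes were reverse transcribed, amplified and sequenced. Target abundance is the per-binder median log2 ratio of FLAG to Myc barcode read proportions. Barcodes needed ≥10^−7 proportion in both replicates, binders ≥3 barcodes per replicate, and a 10^−6 pseudocount was added; the two replicates were pooled.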

| Binder | median log2 fold change |
| --- | --- |
| B1 | -0.062 |
| B2 | -0.355 |
| B3 | -0.0299 |
| B4 | -0.345 |
| B5 | -0.0535 |
| B6 | 0.239 |
| B7 | -0.185 |
| B8 | 0.199 |
| B9 | 0.152 |
| B10 | 0.289 |
| B11 | 0.0316 |
| B12 | -0.0434 |
| B13 | -0.302 |
| B14 | -0.142 |
| B15 | -0.0207 |
| B16 | -0.0379 |

| Binder | median log2 fold change |
| --- | --- |
| B17 | 0.093 |
| B18 | -0.238 |
| B19 | -0.477 |
| B20 | -0.0614 |
| B21 | 0.0424 |
| B22 | -0.239 |
| B23 | -0.156 |
| B24 | -0.113 |
| B25 | 0.0573 |
| B26 | -0.371 |
| B27 | -0.0876 |
| B28 | 0.017 |
| B29 | -0.388 |
| B30 | 0.282 |
| B31 | 0.292 |
| B32 | 0.391 |
